Results taken from ChEMBL document CHEMBL3433997, “St. Jude Leishmania screening dataset” (2016).

target: Glucose transporter (Leishmania mexicana) (UniProt O61059); assay: ST_JUDE_LEISH: Cytotoxicity at 2uM final concentration against transgenic Leishmania Mexicana promastigotes LmGT2 that are glucose transport deficient and complemented with the L. Mexicana glucose transporter 2. Activity is measured by DNA content using SYBR green in vitro; format: functional

Going from Cc1cc(NC(=O)Nc2ccc3nccc(N4CCN(C)CC4)c3c2)ccc1Br to CN1CCN(c2ccnc3ccc(NC(=O)Nc4cccc5ccccc45)cc23)CC1, the inhibition rises from 1.15% to 1.87%.

First: Cc1[nH]c(C)c(-c2ccc(-c3ccc(OC(F)(F)F)cc3)nc2)c(=O)c1Cl
Second: Cc1cc(=O)c2cc(-c3ccc(OC(F)(F)F)cc3)ccc2[nH]1
The inhibition of the first is higher: 0.22% for the first, -0.86% for the second.

Compared with CC(C)N1CCC(N(Cc2ccc(-c3ccc(C(F)(F)F)cc3)cc2)C(=O)Cn2c(SCc3cccc(F)c3F)cc(=O)c3c2CCC3)CC1, CCN(CC)CCN(Cc1ccc(-c2ccc(C(F)(F)F)cc2)cc1)C(=O)Cn1cc(CCCCc2cccc(F)c2F)c(=O)c2ccccc21 is higher in inhibition: -3.84% for the first, 10.4% for the second.

Going from CC(C)(C)OC(=O)NCCc1cccc(-c2c[nH]c3ncc(-c4cccc(NS(C)(=O)=O)c4)cc23)c1 to O=C(Nc1cccc(-c2cccc(-c3nc4cc(C(F)(F)F)ccc4[nH]3)c2)c1)c1cccnc1, the inhibition falls from 7.65% to -1.51%.

Going from Cc1cccc2nc(-c3ccc(-c4ccc(CNCCNC(=O)c5ccnn5C)cc4)cc3)[nH]c12 to CN(C)CCNCc1ccc(-c2cccc(-c3nc4ccccc4[nH]3)c2)cc1, the inhibition rises from -2.49% to 8.27%.

First: COc1ccc(Cc2c(C)nc3nc(N)nc(N)c3c2C)cc1OC
Second: Cc1nc2nc(N)nc(N)c2c(C)c1Cc1ccccc1Br
The inhibition of the first is higher: 12.1% for the first, 6.78% for the second.

Compared with NC(CC1CC(=O)N1CC(=O)O)C(=O)O (stereo not given), CCOC(=O)C(NC(=O)c1ccc([N+](=O)[O-])o1)C(C)C (stereo not given) is lower in inhibition: 8.53% for the first, -2.33% for the second.

Going from O=C(/C=C/c1ccc(Cl)c(Cl)c1)NCCCCCN1CCC(NC(=O)Nc2ccc(Cl)cc2F)CC1 to O=C(/C=C/c1ccc(Cl)c(Cl)c1)NCCCCN1CCCN(C(=O)Nc2ccc(C(F)(F)F)cc2)CC1, the inhibition falls from 2.48% to 1.09%.

Going from NC(=O)c1cccc(C(=O)Nc2cccc(-c3ccc(-c4nc5ccccc5[nH]4)s3)c2)c1 to O=C(Nc1cccc(-c2ccc(-c3nc4cc(C(F)(F)F)ccc4[nH]3)cc2)c1)c1csnn1, the inhibition rises from 0.12% to 0.51%.

First: COc1cc(Nc2ccnc3ccc(C(F)(F)F)cc23)cc(OC)c1OC
Second: FC(F)(F)c1cccc(C=NNc2nc3ccccc3[nH]2)c1
The inhibition of the first is higher: 12.6% for the first, 5.13% for the second.

Compared with COc1cc(-c2cc(-c3ccc(OCCN(C)C)cc3)[nH]c2-c2ccncc2)ccc1Cl, C=CCN(c1ccc(OC)cc1)S(=O)(=O)c1ccc(Cl)c(C(=O)Nc2cccc(C#N)c2)c1 is higher in inhibition: 2.28% for the first, 4.17% for the second.

Going from O=S(=O)(c1cccc(C(F)(F)F)c1)N1CCC(CO)(Cc2cccc(C(F)(F)F)c2)CC1 to Cn1ccnc1CNC(=O)c1ccc(-c2ccc(-c3nc4cc(C(F)(F)F)ccc4[nH]3)s2)cc1, the inhibition falls from 7.55% to 2.03%.

Going from COC(=O)C(=O)c1c(-c2ccccc2)c(-c2ccc(OC)c(OC)c2)c2c3cc(OC)c(OC)cc3ccn12 to CCOc1ccc(-c2nonc2NC(=O)c2ccccc2)cc1OCC, the inhibition falls from 8.49% to 3.26%.

Compared with CN(C)CCOc1cc(O)c2c(c1)OC(C)(C)C=C2c1cccs1, COc1ccc(NC(=O)[C@H](CC(C)C)Nc2cc(C)nc(NCCc3cccs3)n2)cc1 is lower in inhibition: -0.34% for the first, -1.58% for the second.

First: CCNc1cc(C(=O)N[C@@H](Cc2ccccc2)[C@H](O)CNC2(CC)CC2)cc(N2CCCCS2(=O)=O)c1
Second: CC(C)c1ccc(NC(=O)c2ccc(C(=O)NC3CCN(Cc4ccccc4)CC3)cc2)cc1
The inhibition of the first is lower: -2.45% for the first, -1.3% for the second.

Compared with COc1ccc2[nH]cc(C3CCN(CCCCNC(=O)c4ccc(NC(=O)c5ccc(Cl)cc5)cc4)CC3)c2c1, COc1ccc(C2CCN(CCCCNC(=O)c3ccc(NC(=O)c4ccc(Cl)cc4)cc3)CC2)c(C)c1 is lower in inhibition: 5.72% for the first, -2.18% for the second.

Compared with O=C(/C=C/c1ccc(-c2ccccc2)cc1)NCCCCCN1CCC(c2c[nH]c3ccccc23)CC1, N#Cc1ccc2c(c1)CCN(CCC1CCC(NC(=O)/C=C/c3ccc(Cl)c(Cl)c3)CC1)CC2 (stereo not given) is higher in inhibition: -1.76% for the first, 6.83% for the second.

Compared with O=[N+]([O-])c1cccc(NC(=S)N2CCCN(Cc3ccc(F)cc3F)CC2)c1, O=C(CSc1ccccn1)Nc1c(F)cccc1F is higher in inhibition: 0.66% for the first, 2.68% for the second.

First: CC(C)(C)OC(=O)N[C@@H](CS(=O)(=O)CCNC(=N)COCc1ccccc1)C(=O)OC(C)(C)C
Second: CCCCCCCCCc1c(C)[nH]c2ccccc2c1=O
The inhibition of the first is higher: 5.74% for the first, 2.28% for the second.

Compared with O=C(Nc1cc(Cl)ccc1-n1cncn1)C1(c2ccccc2)CC1, Cc1nc(C)c(-c2ccc(S(=O)(=O)c3ccc(Cl)cc3)cc2)c(O)c1Cl is higher in inhibition: 5.68% for the first, 7.16% for the second.
